# High-throughput results (PubChem)
# In the library only some 31% were active in any assay of this set; here they are far more common.
# PLAP act: PLAP enzyme activators, biochemical, luminescence, HTS; Alkaline phosphatase, placental type (Homo sapiens), P05187; 96,000 compounds, 1.2% hits; AID 696, 2007; purified PLAP enzyme, luminescent substrate read-out; hits give high values; activation fold at 20 µM; in the data active means activation fold above about 2
# CYP2C9 act: human CYP2C9 activators, primary screen, biochemical, luminescence | Cytochrome P450 2C9 (Homo sapiens), P11712 | recombinant CYP2C9, luciferin-H conversion; hits give high values; factor 1 = untreated enzyme, 0 = blocked | activation factor at 5 µM | 96,000 compounds, 1.4% hits | AID 1024, 2008;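 active means activation factor of 2 or more for CYP2C9 at a 5 µM dose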;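 further: 0 = sulfaphenazole-blocked wells and 1 = vehicle-only wells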
# CYP2C9 inhib: blockers of cytochrome P450 2C9 activity – biochemical, luminescence, ADME assay, primary screen; 96,000 compounds, 20% hits; inhibition, % at 5 µM; CYP2C9 Supersomes, luciferin-H conversion; P11712;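 active means blocking of liver enzyme CYP2C9 beyond about 50% at 5 µM, limit read from the data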
# CYP2C19 inhib: blockers of cytochrome P450 2C19 activity – biochemical, luminescence, ADME assay, primary screen; inhibition, % at 5 µM; CYP2C19 Supersomes, luciferin-H EGE luminescence, 30 min; AID 778, 2007; P33261; 96,000 compounds, 21% hits;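 active means CYP2C19 inhibition above a set limit at 5 µM in the primary screen, cut at about 50% in these data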;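 further: plate controls were negative control wells for no effect and 2.5 mM tranylcypromine positive control for full effect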
# Target sequence (P33261 whole entry, looked up): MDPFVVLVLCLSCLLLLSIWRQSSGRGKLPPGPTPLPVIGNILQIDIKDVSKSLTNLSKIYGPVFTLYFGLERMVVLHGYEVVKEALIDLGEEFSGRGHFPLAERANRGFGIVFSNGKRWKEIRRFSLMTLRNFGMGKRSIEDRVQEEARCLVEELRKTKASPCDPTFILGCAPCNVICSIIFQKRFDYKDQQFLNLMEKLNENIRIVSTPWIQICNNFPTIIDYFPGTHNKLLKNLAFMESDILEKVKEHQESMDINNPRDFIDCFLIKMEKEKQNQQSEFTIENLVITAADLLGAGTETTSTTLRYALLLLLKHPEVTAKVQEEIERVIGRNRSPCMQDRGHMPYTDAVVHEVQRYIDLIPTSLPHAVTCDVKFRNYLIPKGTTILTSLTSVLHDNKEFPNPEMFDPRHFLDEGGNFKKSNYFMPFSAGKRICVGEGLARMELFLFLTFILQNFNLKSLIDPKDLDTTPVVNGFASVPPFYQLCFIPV
# CYP2C19 activ: human CYP2C19 activators, primary screen, biochemical, luminescence | Cytochrome P450 2C19 (Homo sapiens), P33261 | recombinant CYP2C19, luciferin-H EGE luminescence; hits give high values; 0 = fully inhibited enzyme, 1 = untreated enzyme | activation factor at 5 µM | 96,000 tested, under 10 active | AID 1025, 2008;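 active means activation factor of at least 2 at 5 µM in the primary screen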;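 further: 0 = wells with 2.5 mM tranylcypromine and 1 = vehicle-only wells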
# Active calls of the source: *; nt = no result shown.
SMILES,PLAP act,CYP2C9 act,CYP2C9 inhib,CYP2C19 inhib,CYP2C19 activ
CC(=O)Nc1cccc(Oc2ccc(-c3noc(C)n3)cc2)c1,1.1,0.4,57*,76*,0.2
Cc1cc(C(=O)OCn2nnc3ccccc3c2=O)c(C)o1,0.9,0.6,38,53*,0.5
COc1cccc(C(=O)N(Cc2nc(-c3ccc(C)cc3)no2)C(C)C)c1,1.3,0.6,41,12,0.9
COC(=O)C1=CN(C(C)C)C=C(C(=O)OC)C1c1cc2c(cc1Br)OCO2,0.9,0.7,26,60*,0.4
CCN(CC)CCn1c(NCc2ccc(OC)cc2)nc2ccccc21,1.1,1,-3,-7,1.1
CCn1c(SCC(=O)n2nc(C)cc2C)nnc1-c1ccc2c(c1)OCO2,1,1.2,-20,30,0.7
CCCc1cc(=O)[nH]c(SCC(=O)Nc2ccc(OC(F)F)cc2)n1,0.9,1,1,36,0.6
O=C(CCOc1ccccc1)Nc1ccccc1,0.9,0.9,14,62*,0.4
COc1ccc(OC)c(S(=O)(=O)N(C)CC(=O)Nc2ccc3c(c2)OCCO3)c1,1,0.2,75*,27,0.7
COc1cccc(NC(=O)c2ccc(S(=O)(=O)N3CCCCC3)cc2)c1,0.7,0.8,24,-5,1
O=C(c1ccco1)N1CCN(C(c2cccs2)c2nnnn2C2CCCCC2)CC1 (configuration not stated),1.7,0.3,68*,45,0.5
Cc1ccc(-c2cnc(-c3ccncc3)o2)cc1,0.9,0.4,64*,98*,0
CCCC(c1nnnn1CS(=O)(=O)c1ccc(C)cc1)N1CCN(c2ccccc2)CC1 (configuration not stated),0.9,0.4,62*,27,0.7
CCOc1ccc2nc3c(cc2c1)CN(CCOC)C(=NCCOC)S3,1.1,1,4,3,1
CC(=O)Nc1nc(C)c(Oc2ccc(Cl)cc2Cl)c(=O)[nH]1,0.9,1.7,-65,0,1
N#C/C(=C\c1cccc(Oc2ccc(C(F)(F)F)cc2[N+](=O)[O-])c1)c1nc2ccccc2[nH]1,0.9,0.7,30,24,0.8
CCC(=O)Nc1ccc(C(=O)c2ccccc2)cc1,1,2*,-102,25,0.8
O=C(CCc1ccccc1)Nc1ccncc1,1,0.2,83*,86*,0.1
Cc1cc(-n2c(C)cc(C(=O)CN3C(=O)NC4(CCCCCC4)C3=O)c2C)no1,0.9,1,-2,47,0.5
Cn1c2ccccc2c(=O)n2c(=O)c3ccccc3cc12,1,0.4,56*,68*,0.3
O=C(COC(=O)c1ccccc1C(=O)N1CCN(c2ccccc2)CC1)Nc1ccc(F)cc1,1.5,0.1,91*,72*,0.3
Cc1ccccc1N1CCN(CCCN2C(=O)CC(=C(c3ccccc3)c3ccccc3)C2=O)CC1,1.4,0.5,50*,73*,0.3
Cc1ccc(S(=O)(=O)N(CC(=O)N2CCC(C)CC2)c2cccc(C)c2)cc1,2.2*,0.1,86*,82*,0.2
O=C1CC(c2ccc(S(=O)(=O)NCCOc3ccccc3)cc2)CN1 (configuration not stated),0.8,0.7,32,26,0.7
O=C(NC12CC3CC(CC(C3)C1)C2)c1ccc(COc2ccc(Cl)cc2[N+](=O)[O-])o1,1.2,0.3,75*,41,0.6
SMILES,PLAP act,CYP2C9 act,CYP2C9 inhib,CYP2C19 inhib,CYP2C19 activ
Cc1ccc(C)c(C(=O)NCCN(C)C)c1,0.9,1.1,-8,0,1
CC1(C)CC(=O)C=C(NCCN2CCN(C(=O)Nc3ccc(Cl)c(Cl)c3)CC2)C1,1.8,0.7,30,66*,0.3
CCOc1ccc(NC(=O)CN2CCN(CC(=O)Nc3ccc(Cl)c(C(F)(F)F)c3)CC2)cc1,1.7,0.7,32,23,0.8
Nc1c(S(=O)(=O)c2ccccc2)c2nc3ccccc3nc2n1Cc1ccco1,0.9,0.6,36,18,0.8
O=C(CCc1nc(-c2ccccc2F)no1)NC1CCCCCC1,0.8,0.7,28,27,0.7
COCc1nnc(NC(=O)c2ccc(S(=O)(=O)N(C)C3CCCCC3)cc2)o1,1.7,0.2,76*,-4,1
Cn1cccc1C(=O)OCC(=O)Nc1ccc2c(c1)CCC2,0.8,0.9,7,20,0.8
Oc1ccc(-c2nc3ccccn3c2NCc2ccc3c(c2)OCO3)cc1,0.8,1,-4,68*,0.3
COc1ccc(C2CC(C(F)(F)F)n3ncc(C(=O)NCc4cccnc4)c3N2)cc1OC (configuration not stated),1.4,0.5,52*,20,0.8
O=C1C2C3CC(C(Br)C3Br)C2C(=O)N1c1ccccn1 (configuration not stated),0.9,0.9,9,62*,0.4
Cc1ccc(-n2c(=O)cc(NCc3cccnc3)[nH]c2=O)cc1,1,0.9,8,11,0.9
COC(=O)C1C(C(C)C)N(c2ccccc2)OC1(C)O (configuration not stated),1.2,1,-2,56*,0.4
CCN1CCN(c2nc3c(C)cccn3c(=O)c2/C=C(\C#N)S(=O)(=O)c2ccccc2)CC1,1.3,0.1,90*,27,0.7
O=C(CCNS(=O)(=O)c1cccc2nonc12)NC1CCCc2ccccc21 (configuration not stated),0.8,2.4*,-138,28,0.7
Cc1ccc(C2CC(=O)Nc3cc4c(cc32)OCO4)o1 (configuration not stated),0.8,0.7,26,84*,0.2
CC1(C(=O)N2CC3(CC(c4cccc([N+](=O)[O-])c4)=NO3)C[C@H]2C(=O)NCC(N)=O)CC1 (some centres not stated),1.2,1.1,-15,5,1
CCOC(=O)CSc1nc(N)c(C#N)c(CC(C)C)c1C#N,0.9,0.7,28,9,0.9
CCOC(=O)C1=C(C)NC(=O)NC1c1c(OCC(=O)N2CCCCC2)ccc2ccccc12 (configuration not stated),1.5,0.2,83*,76*,0.2
COc1ccc(OCC(=O)Nc2sc3c(c2C(=O)NCC2CCCO2)CCC3)cc1 (configuration not stated),1,0,95*,70*,0.3
Cc1nnc(SCC(=O)Nc2cc(C(F)(F)F)ccc2N2CCOCC2)o1,0.9,1,3,26,0.7
CCCCC(=O)NC(c1ccco1)c1c(O)ccc2ccccc12 (configuration not stated),1.1,0.3,70*,49,0.5
N#CC(c1ccccc1)c1ccc(C(=O)c2ccc(F)cc2)cc1 (configuration not stated),0.4,0,99*,91*,0.1
O=C(Nc1cnc2ccccc2c1)c1cccnc1,1,0.8,16,-4,1
CCOc1ccc(CCNC(=O)c2cc3sccc3n2C)cc1OCC,1.5,0.3,67*,94*,0.1
